Screening results (PubChem)
The list is not random: actives were taken first. Their share in the collection is about 3.6%.
ClpP mod: qHTS Assay for Activators of ClpP; purified B. subtilis ClpP, FRET peptide cleavage, 20 min; Potency, µM (top dose mostly 57.5 µM), for the others: at the top dose activity change, negative = active; actives 1.9% (n = 340,000); AID 651965, 2013; active = well fitted falling curve with a large enough effect; inconclusive = small, poorly fitted or top-dose-only effect; inactive = no such curve, though single readings can be large or run the other way; also: the source files actives as falling curves though it sought activators and does not explain the sign; nearly all actives have a fitted effect of over 65% in size
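FRET quenching reversal measured ClpP activation: 10 microg/mL B. subtilis ClpP at pH 8 with the FRET-FV decapeptide, read at 430 nm after 320 nm excitation. The 20-min minus 0-min signal was scaled between DMSO/no-enzyme wells and ADEP (5.8 microM final).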
FUS yeast rescue: suppressors of FUS proteinopathy in yeast; S. cerevisiae FUS-expressing, growth rescue, OD600, 24 h; Potency, µM (titrated, usually from 76.6 µM), most hits filed as activators; actives 0.24% (n = 390,000);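 also: plate controls were DMSO vehicle for no effect and reference control for full effect; nearly all actives have a fitted effect of over 55% in size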
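S. cerevisiae expressing FUS from galactose induction served as the toxicity model. Growth after 24hr at 30C, read as absorbance at 600 nm, indicates suppression of toxicity; compounds dosed at several concentrations.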
Abeta yeast res: A-beta toxicity reversal in yeast. yeast expressing A-beta42, growth rescue, OD600, 48 h; response scale: 0% DMSO, 100% iron-clioquinol control. actives 0.063% (n = 410,000). Potency, µM (doses to about 46.1 µM), most hits filed as activators. AID 1347071; also: nearly all actives have a fitted effect of over 55% in size
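Yeast growth medium received pinned compounds, then yeast cells expressing toxic A-beta were added; plates incubated at 30 C for 48 hr. Growth read as absorbance at 600 nm, normalized to DMSO and equimolar FeCl3 plus clioquinol controls.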
aSyn rescue: rescues yeast growth from alpha-synuclein toxicity | Yeast expressing alpha-synuclein, growth rescue, BacTiter-Glo, 24 h | Potency, µM (highest dose often 46.1 µM), for inactives: at the highest dose growth rescue (activation), actives largely listed as activators | actives 0.14% (n = 370,000); also: % of control where 0% means no effect; nearly all actives have a fitted effect of over 65% in size
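Screening used galactose-induced yeast with toxic alpha-synuclein levels, exposed to compound for 24 hr at 30 deg C. Cell growth, read with BacTiter-Glo luminescence, gave the measured signal.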
Mm-Cpn inhibitor: M. maripaludis TRiC chaperonin inhibition | purified Mm-Cpn ATPase, ADP Transcreener TR-FRET | Potency, µM (doses to about 76.9 µM), for inactives: at the highest dose activity, negative = inhibition, hits mostly inhibitors | actives 0.031% (n = 330,000); also: % is scaled to controls: 0 for no effect and ±100 for the full control effect; nearly all actives have a fitted effect of over 80% in size
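Purified archaeal chaperonin (25 nM final) was preincubated with compound for 10 min at 37°C, then ATP (10 uM final) was added for 30 min at 37°C in Tris pH 7.4/KCl/MgCl2/DTT buffer. ADP was quantified by HTRF Transcreener TR-FRET.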
TDP-43 yeast inh: rescues yeast growth from TDP-43 toxicity. TDP-43 expressing yeast growth rescue, BacTiter-Glo, 24 h. Potency, µM (highest dose often 46.1 µM), for inactives: at the highest dose growth rescue (activation), most hits filed as activators. actives 1.8% (n = 410,000). AID 652104; also: % of control where 0% means no effect; nearly all actives have a fitted effect of over 50% in size
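In this qHTS, compounds that restore growth of yeast expressing TDP-43 appear as activators. Cells (OD600=0.02, galactose medium, raffinose-pregrown) are incubated with compound 24 hr at 30 deg C and growth is quantified by BacTiter-Glo.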
* = called active by the depositor. Unless noted, calls follow the shape of the dose curve; as a rule, active = well fitted curve in the direction sought with a large enough effect; inconclusive = small, poorly fitted or top-dose-only effect, or another doubt; inactive = no such curve, though single readings can be large; an effect the other way counts as inactive or inconclusive. Potency is read from the fitted curve at half-maximal effect.

Results for CCOc1ccc(NC(=O)Cn2c(=O)n(Cc3ccc(C(=O)NCc4ccc5c(c4)OCO5)cc3)c(=O)c3ccccc32)cc1 ?
ClpP mod: -29%; FUS yeast rescue: inactive; Abeta yeast res: inactive; TDP-43 yeast inh: 9%

Results for Cc1ccc(CNC(=O)CN(C)S(=O)(=O)c2ccc(Br)s2)cc1 ?
ClpP mod: 1%; FUS yeast rescue: inactive; Abeta yeast res: inactive; TDP-43 yeast inh: 14%

What do the screens show for `CN(C)CCCn1c(N)c(C#N)c2nc3ccccc3nc21`?
FUS yeast rescue: inactive; Abeta yeast res: inactive; aSyn rescue: -6%; Mm-Cpn inhibitor: -6%; TDP-43 yeast inh: 7%

Results for CN(C)S(=O)(=O)c1cccc(NC(=O)c2cc3ccccc3o2)c1 ?
ClpP mod: 0%; FUS yeast rescue: inactive; Abeta yeast res: inactive; Mm-Cpn inhibitor: -4%; TDP-43 yeast inh: 8.9µM*

How did COc1ccc(Nc2nnc(SCC3CCCCO3)s2)cc1 (stereo not drawn) do in these assays?
ClpP mod: 0%; FUS yeast rescue: inactive; Abeta yeast res: inactive; aSyn rescue: -18%; Mm-Cpn inhibitor: 1%; TDP-43 yeast inh: 11µM*

What do the screens show for `COc1cccc(Nc2ncccc2C(=O)Nc2ccccc2)c1`?
ClpP mod: -4%; FUS yeast rescue: inactive; Abeta yeast res: inactive; aSyn rescue: -5%; Mm-Cpn inhibitor: -14%; TDP-43 yeast inh: 22µM*

How did COc1ccccc1CCNC(=O)C(=O)NCC(c1cccs1)S(=O)(=O)c1cccs1 (stereo not drawn) do in these assays?
ClpP mod: -4%; FUS yeast rescue: inactive; Abeta yeast res: inactive; TDP-43 yeast inh: 4%

What do the screens show for `CCOc1ccc2c(c1)C(C)=CC(C)(C)N2C(=O)Nc1ccccc1`?
ClpP mod: 28µM*; FUS yeast rescue: inactive; Abeta yeast res: inactive; aSyn rescue: 7%; Mm-Cpn inhibitor: -5%; TDP-43 yeast inh: -9%

How did CS/C(=N\S(=O)(=O)c1cccs1)Nc1ccc(F)c(Cl)c1 do in these assays?
ClpP mod: 20µM*; Abeta yeast res: inactive; aSyn rescue: -1%; Mm-Cpn inhibitor: 1%; TDP-43 yeast inh: -3%

What do the screens show for `CCOC(=O)c1sc(-c2cccs2)nc1C`?
ClpP mod: 13%; FUS yeast rescue: inactive; Abeta yeast res: inactive; aSyn rescue: 1%; Mm-Cpn inhibitor: 1%; TDP-43 yeast inh: 17%

Results for Cc1ccc(C(=O)NC(C)CCc2ccccc2)cc1S(=O)(=O)N1CCOCC1 (stereo not drawn) ?
ClpP mod: 28µM*; FUS yeast rescue: inactive; Abeta yeast res: inactive; aSyn rescue: 7%; Mm-Cpn inhibitor: -1%; TDP-43 yeast inh: 17%

What do the screens show for `CCOC(=O)C1CCN(S(=O)(=O)c2ccc3[nH]c4c(c3c2)CCCC4)CC1`?
ClpP mod: -6%; FUS yeast rescue: inactive; Abeta yeast res: inactive; aSyn rescue: 17%; Mm-Cpn inhibitor: 2%; TDP-43 yeast inh: inconclusive

Results for Cc1ccccc1C(=O)N1CC(=O)Nc2ccc(Cl)cc2C1c1ccccc1 (stereo not drawn) ?
ClpP mod: -2%; FUS yeast rescue: inactive; Abeta yeast res: inactive; TDP-43 yeast inh: 9%

What do the screens show for `Nc1ncnc2c1c(-c1ccc(Oc3ccccc3)cc1)cn2C1CCCC1`?
ClpP mod: 28µM*; FUS yeast rescue: inactive; Abeta yeast res: inactive; aSyn rescue: -20%; Mm-Cpn inhibitor: 0%; TDP-43 yeast inh: -61%

What do the screens show for `CCc1cc2c(=O)[nH]c(-c3ccccn3)nc2s1`?
ClpP mod: -26%; Abeta yeast res: inconclusive; aSyn rescue: 18µM*; Mm-Cpn inhibitor: 1%; TDP-43 yeast inh: inconclusive
